Source: PubChem BioAssay (NCATS)
Records with an inconclusive call do not appear. Active and inactive are the calls of the source. Calls come from the whole dose curve; as a rule, active = well fitted cell-killing curve with a large enough effect; inconclusive = small, poorly fitted or top-dose-only effect, or effect the other way; inactive = no such curve, though single readings can be large or run the other way.

Test: Quantitative High-Throughput drug screen in 47 multiple myeloma cell lines against the NCATS MIPE library collection: ARP1_JJKsccF8 cell viability assay (AID 1918928; note: nearly all actives have a fitted effect of over 40% in size)
Conditions: ARP1 myeloma cells viability, CellTiter-Glo ATP, 48 h; series mostly up to 45.8 µM; viability: at the top concentration
In short: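 Viability screen: myeloma cells (500/well) incubated 48 h at 37 °C, humidified 5% CO2, with pinned library compounds; CellTiter-Glo added, luminescence read; DMSO wells set 100%, medium-only wells 0%.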
Potency is the fitted concentration of half-maximal effect.

Row | Compound | viability | Potency
1 | O=C(O)C1=CO[C@@H](O[C@@H]2O[C@H](CO)[C@H](O)[C@H](O)[C@H]2O)[C@@H]2C(CO)=CC[C@H]12 | 89.7% (inactive) | –
2 | O=C(Nc1ccccc1)Nc1ccc(-c2ccc(C(=O)[C@H]3CCC[C@H]3C(=O)O)cc2)cc1 | 115% (inactive) | –
3 | COc1ccnc(CS(=O)c2nc3ccc(OC(F)F)cc3[nH]2)c1OC (stereo not given) | 109% (inactive) | –
4 | COc1ccc2nc3cc(Cl)ccc3c(Nc3cc(CN4CCCC4)c(O)c(CN4CCCC4)c3)c2n1 | – | 29.6 µM (active)
5 | CCOC(=O)[C@@H](N)CCC(=O)N[C@@H](CSCc1ccccc1)C(=O)N[C@@H](C(=O)OCC)c1ccccc1 | 48.9% (inactive) | –
6 | CC(C)C[C@@H](N)[C@H](O)C(=O)N[C@H](C(=O)N[C@H](C(=O)N[C@@H](CC(=O)O)C(=O)O)C(C)C)C(C)C | 105% (inactive) | –
7 | CCN(CC)CCCCNc1nc2cc(Cl)c(Cl)cc2nc1-c1ccc(-c2cccs2)s1 | – | 7.43 µM (active)
8 | CN(CC=CC#CC(C)(C)C)Cc1cccc2ccccc12 | 86.6% (inactive) | –
9 | O=C1CCCC(=O)C1C(=O)c1ccc(C(F)(F)F)cc1[N+](=O)[O-] | 90.1% (inactive) | –
10 | CN1CCN2c3ncccc3Cc3ccccc3C2C1 (stereo not given) | 110% (inactive) | –
11 | NCC1CCC(C(=O)O)CC1 (stereo not given) | 115% (inactive) | –
12 | C[C@H]1[C@H](O)O[C@@H]2O[C@@]3(C)CC[C@@H]4[C@H](C)CC[C@@H]1[C@@]24OO3 | – | 1.66 µM (active)
13 | O=C(O)c1nc(=O)[nH]c(=O)[nH]1 | 95.6% [at 23.2 µM] (inactive) | –
14 | CC(NCCc1ccc(O)cc1)C(O)c1ccc(O)cc1 (stereo not given) | 112% (inactive) | –
15 | N=C1SC(=Cc2ccc(-c3ccc4c(c3)C(=O)NC4=O)o2)C(=O)N1c1ccc(Br)cc1 | – | 3.32 µM (active)
